A selection: hits, their analogues and other compounds. The true share with any hit is near 0.54%.
EPAC1 agonist: agonists of human EPAC1; O95398; EPAC1 agonist qHTS, biochemical assay; response scale: 100% = response to 6.5 mM cAMP; Potency, µM (titrated, usually from 154 µM), without a hit: top-dose activation, most hits filed as activators; 360,000 tested, 0.073% active; AID 720707; note: nearly all actives have a fitted effect of over 60% in size
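Compounds were pinned as a concentration titration into mixtures of EPAC1 (100 nM), BODIPY-GDP-loaded Rap1B (250 nM) and GDP (50 uM). After 5 min at room temperature, fluorescence was followed for 30 min; activity was scaled to 6.5 mM cAMP.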
ERG Ets-DNA blk: ERG Ets/DNA interaction inhibition. P11308. fluorescence polarization, His-ERG Ets domain / labelled DNA. Potency, µM (series often up to 76.9 µM), without a hit: top-dose FP activity, negative = inhibition, hits mostly inhibitors. 370,000 tested, 0.028% active; active = well fitted inhibition curve with a large enough effect in the polarisation, with a control signal flat; inconclusive = small, poorly fitted or top-dose-only effect, or effect the other way, or a change in a side signal; inactive = no such curve, though single readings can be large or run the other way; the % refers to the polarisation;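 note: polarization taken with two DNA probes labelled with fluorescein and Texas red; % of control where 0% means no effect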
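His-tagged ERG Ets domain (1 uM in the protein solution; 300mM KCl, 50mM Tris-HCl, 1mM EDTA, 1mM DTT, pH 7.5) received compound, then a probe mix of 5 nM fluorescein-DNA and 100nM Texas-615-DNA. Fluorescence polarization was read for both dyes.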
TDP1 inh: TDP1 (human) enzyme inhibition | Potency, µM (series often up to 130 µM), for the others: at the top dose activity change, negative = inhibition, hits mostly inhibitors | Q9NUW8 | AID 485290 | recombinant TDP1, AlphaScreen DNA substrate cleavage | 350,000 tested, 0.28% active; note: % is set by controls: 0 for no effect and ±100 for the full control effect; nearly all actives have a fitted effect of over 40% in size
Target sequence (Q9NUW8 whole entry, looked up): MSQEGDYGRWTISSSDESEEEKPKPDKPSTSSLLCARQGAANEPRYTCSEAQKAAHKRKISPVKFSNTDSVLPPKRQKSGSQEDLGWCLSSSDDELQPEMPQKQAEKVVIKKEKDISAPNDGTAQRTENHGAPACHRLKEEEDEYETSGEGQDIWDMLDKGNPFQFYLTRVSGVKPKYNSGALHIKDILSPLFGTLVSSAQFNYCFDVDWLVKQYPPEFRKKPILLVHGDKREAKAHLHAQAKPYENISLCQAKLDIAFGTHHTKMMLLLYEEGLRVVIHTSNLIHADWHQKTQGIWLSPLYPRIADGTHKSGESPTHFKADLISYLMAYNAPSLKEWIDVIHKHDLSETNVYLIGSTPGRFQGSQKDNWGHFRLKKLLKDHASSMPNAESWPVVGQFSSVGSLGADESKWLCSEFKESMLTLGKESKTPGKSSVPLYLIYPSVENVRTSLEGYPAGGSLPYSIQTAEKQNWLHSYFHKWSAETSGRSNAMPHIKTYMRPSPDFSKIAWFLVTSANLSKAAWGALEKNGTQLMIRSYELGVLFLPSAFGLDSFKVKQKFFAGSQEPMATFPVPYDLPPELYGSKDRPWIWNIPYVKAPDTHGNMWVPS
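Enzyme-compound mixtures sat 15 min at room temperature, followed by a 5 min reaction with 15 nM final substrate and 10 min with AlphaScreen beads. Recombinant human Tdp1 was used at 1 nM final.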
EPAC1 antagonist: blocks human EPAC1 exchange factor. EPAC1 GEF assay, Rap1b-BODIPY-GDP exchange fluorescence. Potency, µM (doses to about 115 µM), for inactives: top-dose activity change, negative = inhibition, most hits filed as inhibitors. 360,000 tested, 0.14% active. AID 720709;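 note: plate controls were vehicle for no effect and positive control for full effect; nearly all actives have a fitted effect of over 50% in size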
EPAC2 ag: EPAC2 (human) agonism. Q8WZA2. 360,000 tested, 0.079% active. EPAC2 activation, biochemical qHTS; response scale: 100% = 6.5 mM cAMP response. AID 720711. Potency, µM (series often up to 154 µM), for inactives: top-dose activation, hits mostly activators; note: nearly all actives have a fitted effect of over 50% in size
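Nucleotide exchange monitored as fluorescence drop when BODIPY-GDP leaves Rap1B. Reaction: 100 nM EPAC2, 250 nM RAP1B-BODIPY-GDP, 50 uM GDP, room temperature, kinetic read over 30 min. Activity expressed relative to 6.5 mM cAMP.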
EPAC2 antag: blocks human EPAC2 exchange factor | EPAC2 GEF exchange of Rap1B-BODIPY-GDP, fluorescence | 360,000 tested, 0.18% active | Potency, µM (series often up to 114 µM), for inactives: top-dose activity, negative = inhibition, most hits filed as inhibitors; note: % is set by controls: 0 for no effect and ±100 for the full control effect; nearly all actives have a fitted effect of over 45% in size
Active calls of the source: *; i = inactive; u = inconclusive; x = no result given; [ ] = dose if it differs, or a comment. Unless noted, calls come from the whole dose curve; as a rule, active = well fitted curve in the direction sought with a large enough effect; inconclusive = small, poorly fitted or top-dose-only effect, or another doubt; inactive = no such curve, though single readings can be large; an effect the other way counts as inactive or inconclusive. Potency is the fitted concentration of half-maximal effect.

SMILES	EPAC1 agonist	ERG Ets-DNA blk	TDP1 inh	EPAC1 antagonist	EPAC2 ag	EPAC2 antag
Oc1ccc(Cl)cc1C1C=C(c2ccc3c(c2)OCO3)NC(c2cc(Br)ccc2F)N1 (configuration not stated)	x	x	3%	x	x	x
COc1cc(Cl)c(C)cc1NC(=O)C(OC(=O)CNC(=O)c1ccccc1)c1ccccc1 (configuration not stated)	x	x	-2%	x	x	x
COc1cc(/C=N/NC(=O)c2cccnc2)ccc1OC(=O)c1ccc([N+](=O)[O-])cc1	-3%	6%	45µM*	-13%	-3%	0%
CC(C)(C)c1ccc(C(=O)NCC2CCCN2S(=O)(=O)c2ccccc2)cc1 (configuration not stated)	45µM*	-1%	x	u	-4%	-25%
Nc1nc(NCc2ccc(Cl)c(Cl)c2)c2[nH]cnc2n1	x	x	2%	x	x	x
O=C(NCc1ccccc1C(F)(F)F)c1cccc2c1C(=O)c1ccc(N3CCCCC3)cc1S2(=O)=O	14%	12%	-3%	3%	100µM*	2%
CC(=O)Nc1cccc(/C(C)=N/Nc2ccc(S(=O)(=O)Nc3ccccc3C(=O)O)cc2[N+](=O)[O-])c1	-14%	x	x	50µM*	-5%	u
COc1ccc(S(=O)(=O)NC2CCN(C#N)CC2)cc1	x	x	1%	x	x	x
CC12C(=O)N(c3cccc4cccnc34)C(=O)C1C1C=CC2C1 (configuration not stated)	3%	-1%	4%	-26%	13%	0%
O=C(OCC#CCSc1nnc(-c2ccc(Cl)cc2)o1)c1ccc(F)cc1	x	x	-8%	x	x	x
Oc1[nH]c2ccccc2c1N=Nc1ccc(F)cc1	-229%	-14%	7%	93%	-208%	102%
CCOc1ccc(-n2cnc3scc(-c4ccc(OC)c(OC)c4)c3c2=O)cc1	6%	-2%	-5%	-10%	14%	50µM*
O=C1CCc2cc(S(=O)(=O)Nc3ccncc3)ccc2N1	x	x	1%	x	x	x
O=C(NN=C1c2ccccc2-c2ccccc21)c1ccccc1Br	14%	8%	-2%	0%	11%	-3%
Cc1ccc(CSc2nnc(SCC(=O)N/N=C/c3c[nH]c4ccccc34)s2)cc1	4%	-1%	6.3µM*	u	10%	-10%
CCN1C(=O)[C@@H]2[C@@H]3CN(S(=O)(=O)c4ccc(C)cc4)[C@@H](c4ccccc4)[C@@H]3C(=O)C[C@@H]2C1=O	-3%	x	x	-6%	8%	14%
O=C(/C=C/c1ccc2c(c1)OCO2)c1cccs1	x	x	14%[56.1 µM]	x	x	x
CC(=O)c1sc(C(=O)O)c(-c2ccco2)c1-c1ccco1	6%	0%	50µM*	4%	2%	9%
Nc1cccc(S(=O)(=O)N2CCN(S(=O)(=O)c3c(F)cccc3F)CC2)c1	x	x	1%	x	x	x
Cc1ccc(C(=O)N/N=C/c2ccc3c(c2)OCO3)o1	10%	-1%	3%	20%	4%	7%
C[C@@H]1C[C@H]2[C@@H]3CCC4=CC(=O)C=C[C@]4(C)[C@@]3(F)C(O)C[C@]2(C)[C@@]1(O)C(=O)CO (some centres not stated)	x	x	0%	x	x	x
Cc1cc(NS(=O)(=O)c2ccc(Nc3nc(-c4ccc(C)c(C)c4)cs3)cc2)no1	29%	-1%	0%	u	23%	-28%
COc1cccc(C(=O)NNC(=S)NC2CCCCC2)c1	i	7%	4%	50µM*	-1%	9%
C=CCn1c(SCC(=O)NCC2CCCO2)nc2scc(-c3ccco3)c2c1=O (configuration not stated)	4%	-15%	50µM*	-2%	-2%	1%
Cc1ccc(-n2c(O)c(C=Nc3ccccc3-c3n[nH]c(=S)[nH]c3=O)c3ccccc3c2=O)cc1C	8%	5%	2%	50µM*	0%	-22%
SMILES	EPAC1 agonist	ERG Ets-DNA blk	TDP1 inh	EPAC1 antagonist	EPAC2 ag	EPAC2 antag
COc1ccc2nc3ccccc3nc2c1NC(=O)c1ccc(Cl)cc1Cl	u	1%	0%	21%	100µM*	194%
C#CCN1C(=O)S/C(=C\c2ccc(-c3ccc(C(=O)O)cc3C)o2)C1=O	-7%	21%	x	-14%	0%	-10%
COc1cc(-c2cc(C(=O)Nc3c(Cl)cc(Cl)cc3Cl)c3ccccc3n2)cc(OC)c1OC	-8%	-3%	0%	-2%	-1%	4%
COc1ccc(CN(Cc2ccccc2)C(=O)c2ccccc2O)cc1COc1ccc(NC(C)=O)cc1	x	x	-13%	x	x	x
O=C(O)CCCN1C(=O)/C(=C\c2ccccc2OCc2ccccc2)SC1=S	-1%	10%	x	50µM*	7%	u
CCc1cccc(CC)c1N1C(=O)C2=C(SCCCS2)C1=O	100µM*	x	x	-2%	112µM*	-7%
O=c1c(O)c(-c2ccccc2)oc2cc(O)cc(O)c12	-21%	13%	2%	-19%	8%	-12%
CCC(C)Oc1nc(C)cc(C)c1S(=O)(=O)c1ccccc1C (configuration not stated)	1%	-2%	-5%	-4%	1%	-21%
O=C1CCc2cc(S(=O)(=O)Nc3ccc(Cl)cc3)ccc2N1	x	x	1%	x	x	x
O=C(O)c1cc(-c2ccco2)nn1-c1ccc(Cl)cc1	-11%	12%	14µM*	-18%	-2%	-3%
O=C(N/N=C/c1ccc(O)c(O)c1)c1ccc(CSc2cccc3cccnc23)cc1	-3%	-5%	7%	35µM*	3%	0%
CC1CCN(c2ccc3c(c2)S(=O)(=O)c2cccc(C(=O)NCc4ccc(F)cc4)c2C3=O)CC1	-147%	30%	1%	80%	-103%	381%
CCn1c(O)c(/C=N/N=C/c2ccc(OC)cc2)c2cc(C3=NNC(=O)CC3)ccc21	11%	4%	9%	u	100µM*	11%
Oc1c(Br)cc(/C=N/Nc2ccc(Cl)nn2)cc1Br	-4%	-9%	x	25µM*	-2%	-7%
Oc1ccc(Cl)cc1C1C=C(c2ccc3c(c2)OCO3)NC(c2ccc(Br)cc2)N1 (configuration not stated)	x	x	5%	x	x	x
Oc1c(Br)cc(Br)cc1/C=N/Nc1ccc(Cl)nn1	-9%	-11%	x	-19%	4%	1%
O=C(OCC(=O)N1CCN(C(=O)c2ccco2)CC1)c1ccccc1NCCO	4%	-8%	45µM*	2%	6%	5%
Cc1ccc(S(=O)(=O)Oc2cccc(/C=N/n3cnnc3)c2)cc1	-2%	0%	2%	2%	5%	3%
O=C(CS(=O)(=O)c1ccc(F)cc1)Nc1nccs1	3%	-18%	x	-8%	2%	14%
C[C@H](CO)N1C[C@H](C)[C@@H](CN(C)S(=O)(=O)c2ccccc2)Oc2c(cccc2N(C)C)C1=O	-20%	0%	1%	-5%	-1%	7%
COc1ccc2c(c1OC)C(=O)N1c3ccccc3C(=O)N(Cc3ccco3)C21 (configuration not stated)	x	x	0%	x	x	x

Bioassay records deposited in PubChem by National Center for Advancing Translational Sciences (NCATS).
